# According to PubChem BioAssay (Tox21):
# Inconclusive results are not listed. Activity calls are given as the source filed them. Unless noted, the call rests on the fitted dose curve.
# Molecular target: Beta-2 adrenergic receptor (Homo sapiens) (UniProt P07550)
# Assay: Adrenergic beta2 receptor (ADRB2) small molecule agonists, cell-based qHTS assay (AID 1963593);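 further: CHO cells stably overexpressing human ADRB2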
# Details: CHO-ADRB2 cells, cAMP HTRF, 30 min; series mostly up to 42.5 µM; activation: at the top concentration
# Summary of the method: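 CHO cells stably over-expressing ADRB2 were plated overnight at 37C, then dosed with compounds plus a stimulation mix containing 100uM IBMX and 25uM Ro-20-1724 for 0.5hr at room temperature. cAMP was measured by HTRF competition, 1hr.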
# On the % scale 0 is the no-effect control and ±100 the full control effect.
# Beta-2 adrenergic receptor (Homo sapiens), sequence (P07550 whole entry, looked up): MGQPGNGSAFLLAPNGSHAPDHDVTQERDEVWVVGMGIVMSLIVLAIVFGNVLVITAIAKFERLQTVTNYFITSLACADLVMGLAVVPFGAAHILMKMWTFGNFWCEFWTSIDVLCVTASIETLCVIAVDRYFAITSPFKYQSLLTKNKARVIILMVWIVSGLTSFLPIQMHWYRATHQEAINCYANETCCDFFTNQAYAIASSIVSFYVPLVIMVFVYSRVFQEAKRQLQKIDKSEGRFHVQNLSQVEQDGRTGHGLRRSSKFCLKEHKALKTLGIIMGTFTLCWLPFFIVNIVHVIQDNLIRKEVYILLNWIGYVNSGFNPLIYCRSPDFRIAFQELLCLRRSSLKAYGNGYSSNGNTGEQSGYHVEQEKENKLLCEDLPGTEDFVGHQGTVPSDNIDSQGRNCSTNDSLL
row,SMILES,activation
1,CC(C)c1ccc(C(=O)N=C(N)N)cc1S(C)(=O)=O,-7.89% (inactive)
2,Cc1ccc(N(CC2=NCCN2)c2cccc(O)c2)cc1,-1.39% (inactive)
3,CCC(C(=O)OCCN(CC)CC)c1ccccc1 (stereo not given),9.53% (inactive)
4,Cc1cccc(C(C)(C)C)c1O,2.58% [at 92.4 µM] (inactive)
5,Cc1cn[nH]c1,15.7% (inactive)
6,C[Si](C)(CCCN)O[Si](C)(C)CCCN,-27% [at 92.4 µM] (inactive)
7,CCCCCCCCCCCCOC(=O)c1ccc(O)cc1,-40.1% [at 92.4 µM] (inactive)
8,CCN1CCCC1CN (stereo not given),4.24% (inactive)
9,CCC(=O)c1c(O)cc(O)cc1O,24.9% (inactive)
10,COc1ccc2c(c1)C(=O)N(CCc1ccc(S(=O)(=O)NC(=O)NC3CCCCC3)cc1)C(=O)C2(C)C,-16.7% (inactive)
11,OCCCCC(O)CO (stereo not given),-16.8% [at 92.4 µM] (inactive)
12,COc1ccc(/C=C/S(=O)(=O)NC(=O)c2ccc(C)cc2Cl)cc1,-9.76% [at 92.4 µM] (inactive)
13,O=C=NCc1cccc(CN=C=O)c1,5.7% [at 19 µM] (inactive)
14,Nc1ccc(S(=O)(=O)Nc2ccccc2)cc1,-15.9% (inactive)
15,C[N+]1(CC2COC(c3ccccc3)(C3CCCCC3)O2)CCCCC1 (stereo not given),0.695% (inactive)
16,C=CC(=O)OCCOCCOC(=O)C=C,2.79% [at 92.4 µM] (inactive)

# Molecular target: D(2) dopamine receptor (Homo sapiens) (UniProt P14416)
# Sequence (P14416 whole entry, looked up): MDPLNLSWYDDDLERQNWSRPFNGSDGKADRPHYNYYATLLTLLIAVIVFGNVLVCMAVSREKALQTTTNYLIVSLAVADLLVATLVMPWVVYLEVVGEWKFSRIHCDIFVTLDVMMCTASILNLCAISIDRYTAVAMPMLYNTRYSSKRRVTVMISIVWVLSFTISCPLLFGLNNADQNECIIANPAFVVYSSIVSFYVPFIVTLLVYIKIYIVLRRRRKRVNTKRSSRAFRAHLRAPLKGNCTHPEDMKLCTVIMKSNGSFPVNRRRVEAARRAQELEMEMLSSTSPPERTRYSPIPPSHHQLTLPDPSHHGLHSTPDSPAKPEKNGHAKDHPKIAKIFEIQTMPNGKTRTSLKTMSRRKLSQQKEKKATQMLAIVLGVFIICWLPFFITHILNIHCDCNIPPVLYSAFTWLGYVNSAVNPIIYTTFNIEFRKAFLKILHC
# Assay: Dopamine D2 receptor (DRD2) small molecule agonists, cell-based qHTS assay (AID 1963594); further: nearly all actives have a fitted effect of over 35% in size
# Details: HEK293-DRD2 cAMP HTRF, agonist mode, 30 min; series mostly up to 92.4 µM; activation: at the top concentration
# Summary of the method: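 cAMP accumulation in DRD2-HEK293 cells measured by HTRF after 1 h detection; compounds added 10 min before NKH477 (200nM […]) forskolin-analogue stimulation, 30 min at room temperature, with Ro20-1724 present at 0.1 mM final.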
row,SMILES,activation
1,COc1ccc(C(=O)c2ccc(OC)cc2O)c(O)c1,1.63% (inactive)
2,Cc1ccc(N(CC2=NCCN2)c2cccc(O)c2)cc1,-1.71% [at 42.5 µM] (inactive)
3,CCC(C(=O)OCCN(CC)CC)c1ccccc1 (stereo not given),0.761% [at 42.5 µM] (inactive)
4,COC(=O)c1cccc(Cl)c1,1.27% (inactive)
5,Cc1cccc(C(C)(C)C)c1O,-0.889% (inactive)
6,Cc1cn[nH]c1,-7.01% [at 42.5 µM] (inactive)
7,C[Si](C)(CCCN)O[Si](C)(C)CCCN,6.89% (inactive)
8,CCC(C=O)CC,0.605% (inactive)
9,Cc1ccc2c(Cl)cc(Cl)c(O)c2n1,19.9% [at 42.5 µM] (inactive)
10,COc1ccc(CN(CCN(C)C)c2ncccn2)cc1,3.28% [at 42.5 µM] (inactive)
11,CCN1CCCC1CN (stereo not given),8.19% [at 42.5 µM] (inactive)
12,O=C1C(CCS(=O)c2ccccc2)C(=O)N(c2ccccc2)N1c1ccccc1 (stereo not given),-2.86% [at 42.5 µM] (inactive)
13,C/C(=N/NC(=O)c1ccncc1)C(=O)O,9.62% [at 42.5 µM] (inactive)
14,O=C1Nc2cc(Cl)ccc2Oc2ccccc21,-14.4% [at 42.5 µM] (inactive)
15,Clc1ccc2c(c1)CCc1cccnc1C2=C1CCNCC1,19.8% [at 42.5 µM] (inactive)
16,CCC(=O)c1c(O)cc(O)cc1O,2.13% [at 42.5 µM] (inactive)
17,CC(C)(O)c1ccc(CNC(=O)c2cccnc2Oc2ccc(F)cc2)cc1,-0.129% (inactive)

row,SMILES,activation
1,COc1ccc2c(c1)C(=O)N(CCc1ccc(S(=O)(=O)NC(=O)NC3CCCCC3)cc1)C(=O)C2(C)C,8.85% [at 42.5 µM] (inactive)
2,CCCCCCCCN(C)CCCCCCCC,-13.4% (inactive)
3,CC(C)(C)C(=O)O,-0.971% (inactive)
4,OCCCCC(O)CO (stereo not given),4.05% (inactive)
5,Cc1ccc(-n2[nH]c(C)c(N=Nc3cccc(-c4cccc(C(=O)O)c4)c3O)c2=O)cc1C,2.25% [at 42.5 µM] (inactive)
6,CN(C)CC/C=C1/c2ccccc2COc2ccc(CC(=O)O)cc21,0.291% [at 42.5 µM] (inactive)
7,C=Cc1ccccc1C=C,2.16% [at 240 µM] (inactive)
8,COc1ccc(/C=C/S(=O)(=O)NC(=O)c2ccc(C)cc2Cl)cc1,5.54% (inactive)
9,O=C=NCc1cccc(CN=C=O)c1,-2% [at 19 µM] (inactive)
10,Cc1cc(S(=O)(=O)O)c(N)cc1Cl,2.1% (inactive)
11,Nc1ccc(S(=O)(=O)Nc2ccccc2)cc1,9.75% [at 42.5 µM] (inactive)
12,O=Cc1ccc(F)c(Br)c1,3.53% (inactive)
13,CC(C)OC(=O)c1ccccc1,0.771% (inactive)
14,C[N+]1(CC2COC(c3ccccc3)(C3CCCCC3)O2)CCCCC1 (stereo not given),-11.8% [at 42.5 µM] (inactive)
15,Nc1ccccc1O,1.11% (inactive)
16,C=CC(=O)OCCOCCOC(=O)C=C,0.403% (inactive)

# Molecular target: D(2) dopamine receptor (Homo sapiens) (UniProt P14416)
# Assay: Dopamine D2 receptor (DRD2) small molecule antagonists, cell-based qHTS assay (AID 1963595; active means well fitted inhibition curve with a large enough effect in the signal ratio in the repeat runs, with a control signal flat; the % refers to the signal ratio)
# Details: HEK293-DRD2 cAMP HTRF antagonist mode; series mostly up to 92.4 µM; activity change, negative = inhibition: at the top concentration
# Summary of the method: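 Readout: HTRF cAMP, cAMP-d2 competing with cellular cAMP for anti-cAMP cryptate, read after 1 h. Cells: DRD2-HEK293. Conditions: 0.1 mM Ro20-1724, 12 nM quinpirole, 200 nM NKH477, 30 min RT.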
row,SMILES,"activity change, negative = inhibition"
1,COc1ccc(C(=O)c2ccc(OC)cc2O)c(O)c1,17.8% (inactive)
2,CC(C)c1ccc(C(=O)N=C(N)N)cc1S(C)(=O)=O,-6.73% [at 42.5 µM] (inactive)
3,COC(=O)c1cccc(Cl)c1,1.1% (inactive)
4,Cc1cccc(C(C)(C)C)c1O,13.6% (inactive)
5,Cc1cn[nH]c1,2.69% [at 42.5 µM] (inactive)
6,CCCCCCCCCCCCCCCCCCOS(=O)(=O)O,6.28% (inactive)
7,C[Si](C)(CCCN)O[Si](C)(C)CCCN,1.32% (inactive)
8,CCCCCCCCCCCCOC(=O)c1ccc(O)cc1,-2.33% (inactive)
9,O=C1N(c2ccccc2)c2ccccc2C1(Cc1ccncc1)Cc1ccncc1,-1.8% [at 42.5 µM] (inactive)
10,CCC(C=O)CC,13.2% (inactive)
11,Cc1ccc2c(Cl)cc(Cl)c(O)c2n1,-4.86% [at 42.5 µM] (inactive)
12,COc1ccc(CN(CCN(C)C)c2ncccn2)cc1,5.54% [at 42.5 µM] (inactive)
13,CCN1CCCC1CN (stereo not given),-8.58% [at 42.5 µM] (inactive)
14,O=C1C(CCS(=O)c2ccccc2)C(=O)N(c2ccccc2)N1c1ccccc1 (stereo not given),3.73% [at 42.5 µM] (inactive)
15,C/C(=N/NC(=O)c1ccncc1)C(=O)O,-1.38% [at 42.5 µM] (inactive)
16,O=C1Nc2cc(Cl)ccc2Oc2ccccc21,0.416% [at 42.5 µM] (inactive)
17,Clc1ccc2c(c1)CCc1cccnc1C2=C1CCNCC1,-22.1% [at 42.5 µM] (inactive)
18,CCC(=O)c1c(O)cc(O)cc1O,9.62% [at 42.5 µM] (inactive)

row,SMILES,"activity change, negative = inhibition"
1,CC(C)(O)c1ccc(CNC(=O)c2cccnc2Oc2ccc(F)cc2)cc1,-3.66% (inactive)
2,COc1ccc2c(c1)C(=O)N(CCc1ccc(S(=O)(=O)NC(=O)NC3CCCCC3)cc1)C(=O)C2(C)C,-1.51% [at 42.5 µM] (inactive)
3,CCCCCCCCN(C)CCCCCCCC,5.76% (inactive)
4,CC(C)(C)C(=O)O,6.21% (inactive)
5,OCCCCC(O)CO (stereo not given),-2.24% (inactive)
6,Cc1ccc(-n2[nH]c(C)c(N=Nc3cccc(-c4cccc(C(=O)O)c4)c3O)c2=O)cc1C,3.98% [at 42.5 µM] (inactive)
7,CN(C)CC/C=C1/c2ccccc2COc2ccc(CC(=O)O)cc21,7.21% [at 42.5 µM] (inactive)
8,COc1ccc(/C=C/S(=O)(=O)NC(=O)c2ccc(C)cc2Cl)cc1,-11.8% (inactive)
9,O=C=NCc1cccc(CN=C=O)c1,2.32% [at 18.9 µM] (inactive)
10,Cc1cc(S(=O)(=O)O)c(N)cc1Cl,-0.635% (inactive)
11,Nc1ccc(S(=O)(=O)Nc2ccccc2)cc1,-3.01% [at 42.5 µM] (inactive)
12,O=Cc1ccc(F)c(Br)c1,3.03% (inactive)
13,Cc1nc2ccccc2n1Cc1ccc(Cl)cc1,-1.49% [at 42.5 µM] (inactive)
14,CCC(CO)(CO)COCC(CC)(CO)CO,17.4% (inactive)
15,C[N+]1(CC2COC(c3ccccc3)(C3CCCCC3)O2)CCCCC1 (stereo not given),-0.506% [at 42.5 µM] (inactive)
16,Nc1ccccc1O,1.82% (inactive)
17,C=CC(=O)OCCOCCOC(=O)C=C,2.26% (inactive)
18,OCC(CO)(CO)COCC(CO)(CO)CO,3.86% (inactive)
